The results in this text go back to PubChem BioAssay (NCATS).

SMILES strings stand for the structures. Results filed as inconclusive are left out. Unmarked numbers belong to inactive results. Active and inactive are the calls of the source. Calls follow the shape of the dose curve; as a rule, active = well fitted cell-killing curve with a large enough effect; inconclusive = small, poorly fitted or top-dose-only effect, or effect the other way; inactive = flat fitted curve, though single readings scatter.
% is scaled to controls: 0 for no effect and ±100 for the full control effect; potency is read from the fitted curve at half-maximal effect.

The test system of this experiment is Tov-21-G. Briefly: Primary qHTS to identify gynecologic anti-cancer compounds using libraries of approved drugs and bioactive compounds (AID 1345084). Also: nearly all actives have a fitted effect of over 55% in size. Particulars: Gynecologic cancer cell panel viability, ATPlite luminescence, 48 h; series mostly up to 57.5 µM; activity change, negative = cytotoxicity: at the top concentration. In outline: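 ATP-based viability (ATPlite), 1,000 cells/well, 16 h pre-incubation, 48 h compound at 37 C, 5% CO2, 15 min RT before read.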
A general note: Quantitative high-throughput screening tests each substance at several concentrations.
For `CN1CCC(NC(=O)c2cc(-c3c(O)cc(O)cc3Oc3ccc([N+](=O)[O-])cc3)on2)CC1`, the Potency was 0.562 µM (active). On to `Cc1[nH]c(/C=C2\C(=O)Nc3ccc(S(=O)(=O)N(C)c4cccc(Cl)c4)cc32)c(C)c1C(=O)N1CCN(C)CC1`, for which the “activity change, negative = cytotoxicity” value was -18.2%.

As to `C=C[C@@]1(C)CCC2C(=CCC3[C@]2(C)CCC[C@@]3(C)C(=O)O)C1` (stereo partly drawn), the “activity change, negative = cytotoxicity” value was -16.2%. The same measure, in the same setting: the same measure for `Cn1ncnc1[C@H]1c2n[nH]c(=O)c3cc(F)cc(c23)N[C@@H]1c1ccc(F)cc1`: -27.3% [at 25.3 µM]; for `COC(=O)CC(O)CC(O)/C=C/c1c(C)ccc2c1C(OC(C)=O)CC(C)C2` (stereo not drawn): -19.7% [at 38.5 µM]. In the case of `C[C@@]12C(=O)N(c3ccc(C(=O)Nc4cccc5cccnc45)cc3)C(=O)[C@@H]1[C@@H]1C=C[C@H]2C1`, the “activity change, negative = cytotoxicity” value was -10.4%. `COc1ccc(-c2cc3onc(-c4ccncc4)c3c(=O)n2C)cc1`: the “activity change, negative = cytotoxicity” value was -14.2%. Turning to `COc1cc(N2CCC(N3CCN(C)CC3)CC2)ccc1Nc1ncc(Cl)c(Nc2ccccc2P(C)(C)=O)n1`, the Potency was 7.08 µM (active).
